# PTAP TSG101 blk – blocks PTAP/TSG101 interaction to inhibit HIV-1 budding; 340,000 tested, under 10 active; Fluorescence polarization, FITC-PTAP peptide / Tsg101 binding; Q99816; Potency, µM (highest dose often 115 µM), for inactives: top-dose activity change, negative = inhibition, hits mostly inhibitors; active = well fitted inhibition curve with a large enough effect in the main read-out, with a control signal flat, not every such curve was filed as active; inconclusive = small, poorly fitted or top-dose-only effect, or effect the other way, or a change in a side signal; inactive = no such curve, though single readings can be large or run the other way; note: % of control where 0% means no effect
# Target sequence (Q99816 whole entry, looked up): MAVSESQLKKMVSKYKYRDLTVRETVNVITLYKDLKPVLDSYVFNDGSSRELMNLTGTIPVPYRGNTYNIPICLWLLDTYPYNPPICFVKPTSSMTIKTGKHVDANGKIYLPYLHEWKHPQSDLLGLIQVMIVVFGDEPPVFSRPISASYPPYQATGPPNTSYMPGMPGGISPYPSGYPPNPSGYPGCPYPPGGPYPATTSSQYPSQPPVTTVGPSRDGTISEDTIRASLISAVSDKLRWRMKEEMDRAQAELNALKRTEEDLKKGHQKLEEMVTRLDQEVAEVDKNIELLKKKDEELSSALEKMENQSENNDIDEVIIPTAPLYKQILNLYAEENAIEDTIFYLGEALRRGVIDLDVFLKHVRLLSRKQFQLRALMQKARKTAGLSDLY
#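 Fluorescence polarization binding of Tsg101 binding domain (10 uM final) to FITC-labeled PTAP peptide (50 nM final) in HEPES pH 7.5 buffer with NaCl, Tween 20, EDTA, TCEP. Compounds added before peptide; binding 20 min at RT.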
# SW480 rereplic – induces DNA re-replication in SW480 colon adenocarcinoma cells | SW480 DNA re-replication, Hoechst DNA content imaging, 48 h | Potency, µM (highest dose often 46.1 µM), without a hit: at the top dose re-replication activation, actives largely listed as activators | hit rate 1.8% among 340,000 | AID 624297; note: % of control where 0% means no effect; nearly all actives have a fitted effect of over 55% in size
#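 Hoechst fluorescence of nuclei (405 nm excitation, 500-530 nm emission) measured by plate-scanning imager after 48 hr compound exposure at 37 C; re-replication scored as increased number of nuclei with elevated intensity.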
# MCF10A rereplic – DNA re-replication induction in MCF 10a cells | MCF 10A DNA re-replication, Hoechst nuclear intensity, 48 h | Potency, µM (titrated, usually from 46.1 µM), for the others: at the highest dose activity, positive = re-replication, usual class: activators | hit rate 2.9% among 350,000 | AID 624296; note: % of control where 0% means no effect; nearly all actives have a fitted effect of over 50% in size
# KB-3-1 tox – kills parental KB-3-1 adenocarcinoma cells | KB-3-1 viability, CellTiter-Glo ATP luminescence, 72 h | Potency, µM (doses to about 46.1 µM), hits mostly cytotoxic | hit rate 1.4% among 400,000 | AID 1347075; note: % is set by controls: 0 for no effect and ±100 for the full control effect; nearly all actives have a fitted effect of over 60% in size
#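 KB-3-1 cells, DMEM (no phenol red) + 10% FBS; compound by pin transfer, 72 h, 37 °C. Readout: CellTiter-Glo luminescence after 10 min. Data normalized, curve-fitted.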
# PINK1 modulator – changes PINK1 expression | hit rate 0.2% among 410,000 | Potency, µM (doses to about 76.6 µM), for the others: at the top dose activation (PINK1 increase), hits mostly activators | AID 624263 | PINK1 immunofluorescence, high-content cytometry, 24 h; active = well fitted activation curve with a large enough effect; inconclusive = small, poorly fitted or top-dose-only effect; cell line not stated here; note: % of control where 0% means no effect; nearly all actives have a fitted effect of over 65% in size
#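 Measures PINK1 amount and localization on or inside mitochondria by immunofluorescence. Stable cells get compounds at 5 concentrations for 24 hours before fixation and staining; CCCP controls included.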
# KB-V1 MDR tox – kills drug-selected multidrug resistant KB-V1 cells. KB-V1 MDR cells viability, CellTiter-Glo, 72 h. Potency, µM (doses to about 46.1 µM), most hits filed as cytotoxic. hit rate 3.4% among 400,000. AID 1347076; note: % is set by controls: 0 for no effect and ±100 for the full control effect; nearly all actives have a fitted effect of over 60% in size
#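 In this primary screen, KB-V1 cells overexpressing P-gp are incubated with library compounds (lowest to highest concentration) for 72 h at 37 degrees C before a luminescent ATP viability read.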
# * hit, by the source's call; i = inactive; u = inconclusive; x = no result shown; [ ] = another dose, or the depositor's remark. Compounds with a hit are over-represented: about 6.8% of the library has one in this group of screens. Unless noted, calls come from the whole dose curve; as a rule, active = well fitted curve in the direction sought with a large enough effect; inconclusive = small, poorly fitted or top-dose-only effect, or another doubt; inactive = no such curve, though single readings can be large; an effect the other way counts as inactive or inconclusive. Potency is the fitted concentration of half-maximal effect.
SMILES,PTAP TSG101 blk,SW480 rereplic,MCF10A rereplic,KB-3-1 tox,PINK1 modulator,KB-V1 MDR tox
CCN(C(=O)c1nn(C)c2c1CSc1ccccc1-2)c1cccc(C)c1,x,x,x,x,1.7%,x
CCOC(=O)c1c(NC(=O)C2C3C=CC(C3)C2C(=O)O)sc2c1CCCC2 (stereo not given),-0.1%,13.6%,0.1%,i,-0.4%,i
CC1(C)OC2C(CO)OC(n3cnc4c(=S)nc[nH]c43)C2O1 (stereo not given),-1.4%,12.4%,u,u,3.1%,u
COc1ccc2c(CC(=O)NCCN3C(=O)S/C(=C\c4cccnc4)C3=O)coc2c1,1.2%,0.2%,3.7%,i,1.4%,i
COc1ccc(S(=O)(=O)N2CCCCC2)cc1NS(=O)(=O)c1cc(Cl)ccc1Cl,-2.2%,23.1µM*,-18.4%,i,2.9%,u
Cc1cccc(/C=N/NC(=O)C2CCCNC2=O)c1 (stereo not given),-1.1%,-327.4%,u,i,-0.8%,i
CC(C)NCC(O)COc1cccc2ccccc12 (stereo not given),1.6%,-2.4%,18.3%,i,2.2%,i
O=C(C1CC1)N1CCc2cc(Br)cc(S(=O)(=O)N3CCCCCC3)c21,-4.3%,15.6%,u,u,6.8%,9.2µM*
O=C(CNc1ccccc1Cl)Nc1cc(S(=O)(=O)N2CCOCC2)ccc1Cl,0.0%,4.9%,-3.5%,i,3.4%,i
COc1cccc(CNC(=O)c2ccc(CSc3nc4ccncc4n3Cc3cccc(C)c3)cc2)c1,x,x,x,i,-0.1%,u
Cc1ccc(/C=[N+](\[O-])c2ccc(N(C)C)cc2)c2nsnc12,0.9%,u,11.2µM*,i,-2.0%,i
Cc1ccc(SC(C)C(=O)NC(N)=O)c(C)c1 (stereo not given),-2.6%,-2.5%,0.581µM*,i,-0.4%,u
CC/C(=C/c1ccccc1)c1cccc2[nH]c3c(OC)cccc3c12,-3.0%,10.9%,20.6µM*,u,u,u
COc1ccc(OCC(=O)Nc2sc3c(c2C(=O)NCC2CCCO2)CCC3)cc1 (stereo not given),-3.9%,-0.7%,18.0%,i,11.2µM*,i
CCOC(=O)C(NC(=O)c1ccc(F)cc1)(Nc1sc2c(c1C(N)=O)CCC2)C(F)(F)F (stereo not given),0.0%,-3.7%,-2.4%,i,3.6%,i
O=C(Nc1ccc(Cl)cc1)c1cccc(N2C(=O)C3C4CCC(C4)C3C2=O)c1 (stereo not given),-1.4%,13.8%,56.4%,u,2.3%,8.2µM*
O=C(Nc1ncc(Cc2cccc(Cl)c2)s1)c1ccc([N+](=O)[O-])cc1,-0.1%,-2.6%,12.1%,u,9.8%,u
Cc1ccc(NS(=O)(=O)c2cccc(C(=O)NNC(=O)NC3CCCCC3)c2)c(C)c1,-3.4%,14.4%,9.2%,i,1.6%,i
CCOC(=O)C1=CN(CC2CCCO2)C=C(C(=O)OCC)C1c1ccccc1C(F)(F)F (stereo not given),-3.9%,14.6µM*,13µM*,i,6.2%,i
C=C1C(=O)O[C@@H]2[C@@H]1CC/C(C)=C\CC[C@@]1(C)O[C@H]21,x,6.8%,11.9µM*,x,x,x
Cn1cnc(S(=O)(=O)N2CCC(C(=O)NCc3ccc(Cl)cc3)CC2)c1,x,x,x,x,-0.6%,x
Cc1cccc(C(=O)Nc2ccccc2SCC(=O)Nc2ccc(C)c(Cl)c2)c1,-0.5%,u,u,11.6µM*,0.2%,u
Cc1ccc(CN2CCc3nc(N4CCN(C)CC4)ncc3C2)s1,x,x,x,i,0.7%,i
O=C(Nc1ccccc1-c1nnc(SCc2ccc(Cl)cc2)o1)c1ccccc1,-5.4%,-1.6%,16.5%,i,0.0%,u
CN(C)c1ncnc2c1ncn2C1OC(CO)C(O)C1O (stereo not given),1.4%,7.31µM*,u,8.2µM*,-2.7%,u
Cc1ccc2c(c1)c1c(n2CC(O)CNC2CCCC2)CCCC1 (stereo not given),-1.6%,u,u,u,-0.5%,20.6µM*
O=C(NCC(=O)N1CCCC(C(F)(F)F)C1)c1ccc2ccccc2c1 (stereo not given),-3.9%,18.4µM*,7.5%,i,2.0%,i
